The results in this text go back to PubChem BioAssay AID1233 (SRMLSC, 2008).

Measured potencies and affinities stand elsewhere. Values without a mark were called inactive.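 The calls were made as follows: active = a dose-response curve fit returns a half-maximal inhibitory concentration, extrapolated values included; inactive = the fit returns no such concentration.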

For this test, the target named is HMG-CoA reductase [Enterococcus faecalis] (UniProt Q9FD70). The experiment in a line: class II HMG-CoA reductase inhibition potency – biochemical, Enterococcus faecalis, confirmation (AID 1233).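 Also: 0% = full reaction carrier wells and 100% = background wells lacking mevalonate.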 The note with it: purified E. faecalis HMGR, NADPH absorbance 340 nm kinetics; series mostly up to 100 µM; inhibition: at the top concentration.
A word on the inhibition: it is the relative decrease from the control value, in per cent. As to `CCOC(=O)C(C(=O)OCC)C1CCS(=O)(=O)C1` (centres undefined), the “inhibition” value was -2.07%.
With `Clc1ccc2c(c1)C(c1cccs1)=NNC(c1cccnc1)=N2`, the “inhibition” value is -2.29%.
With `C=CCn1cnc2c(nnn2-c2ccc(Cl)cc2)c1=O`, the “inhibition” value is -3.27%.
Under `Cc1[nH]nc2c1C(c1ccsc1)C1=C(CC(C)(C)CC1=O)N2` (centres undefined) stands -5.51%; under `Cc1[nH]nc2c1C(CCc1ccccc1)C(C#N)=C(N)O2` (centres undefined), -4.55%; under `CCn1c2ccccc2c2cc(NC(=O)CSc3nnc(-c4ccc(OC)c(OC)c4)n3N)ccc21`, 0.13%.
Under `N#Cc1c2c(c(-c3ccccc3Cl)[nH]c1=S)CCCC2` stands 0.99%.
On to `O=C1OC(c2cccs2)=N/C1=C/c1ccc(-c2cccc(C(=O)O)c2)o1`, for which the “inhibition” value is -3.77%.
Under `COc1cccc(NC(=O)c2cc(-c3ccncc3)nc3c(C)cc(C)cc23)c1` stands -5.32%.
Under `CN(Cc1nc(-c2cnccn2)no1)C1CC(C)(C)NC(C)(C)C1` stands -4.08%; under `CCOCC(=O)OCC(=O)Nc1cc(OC)c([N+](=O)[O-])cc1C`, -10.1%.
Under `O=S(=O)(NCC1CCCO1)c1ccc2c(c1)OCCO2` (centres undefined) stands 0.8%; under `Cc1ccc(NC(=O)c2ccc3nc[nH]c3c2)c(O)c1`, -4.7%; under `CCNC(=O)NC(=O)C(C)OC(=O)c1ccc(-n2nc(SC)sc2=S)cc1` (centres undefined), -5.23%.
For the molecule `Cc1ccccc1Nc1nc(N)nc(CN2CCN(Cc3ccc4c(c3)OCO4)CC2)n1`, the “inhibition” value is -8.07%.
`O=C(CSCc1ccc(Cl)cc1)NCC1CCCO1` (centres undefined): the “inhibition” value was 0.13%.
Regarding `CCn1c(C)nc2cc(S(=O)(=O)C(F)(F)C(F)C(F)(F)F)ccc21` (centres undefined), the “inhibition” value was -0.73%.
Under `COC(=O)Cc1cc(=O)n2[nH]cnc2n1` stands -9.81%.
`Cn1c(OCc2cccnc2)nc2c1c(=O)n(Cc1ccc(Br)cc1)c(=O)n2C`: the “inhibition” value was -5.55%.
